Screens: PubChem, National Center for Advancing Translational Sciences (NCATS)
VDR inhibitor: blocks the human vitamin D receptor; Potency, µM, most hits filed as inhibitors; VDR-SRC2-3 peptide fluorescence polarization, 2 h; 400,000 tested, 0.93% active
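Measured by FP: displacement of SRC2-3 coactivator peptide from VDR by library compounds, following a two-hour ambient incubation.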
PLK1 PBD inh: PLK1 (human) polo-box domain binding inhibition | 360,000 tested, 2.8% active | AID 720504 | Potency, µM, most hits filed as inhibitors | Plk1 PBD binding of FITC phosphopeptide, fluorescence polarization; further: series mostly up to about 57 µM; nearly all actives have a fitted effect of over 65% in size
ALOX12 inh: ALOX12 (human) lipoxygenase inhibition; P18054; purified 12hLO, xylenol orange hydroperoxide absorbance; Potency, µM (doses to about 108 µM), usual class: inhibitors; 580,000 tested, 1.1% active; AID 1671190
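Hydroperoxide product was detected by ferrous iron/xylenol orange as the 573 to 405 nm absorbance ratio. Arachidonic acid at 40 uM (final) was turned over for 30 min at room temperature by 150 nM human 12hLO, pH 7.0 Hepes buffer, after 15 min compound preincubation.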
KAT2A inh: inhibitors of human GCN5L2 histone acetyltransferase | Q92830 | GCN5L2 HAT assay, ThioGlo1 CoA-SH fluorescence | Potency, µM (highest dose often 58.9 µM), actives largely listed as inhibitors | 390,000 tested, 0.21% active
Target sequence (Q92830 whole entry, looked up): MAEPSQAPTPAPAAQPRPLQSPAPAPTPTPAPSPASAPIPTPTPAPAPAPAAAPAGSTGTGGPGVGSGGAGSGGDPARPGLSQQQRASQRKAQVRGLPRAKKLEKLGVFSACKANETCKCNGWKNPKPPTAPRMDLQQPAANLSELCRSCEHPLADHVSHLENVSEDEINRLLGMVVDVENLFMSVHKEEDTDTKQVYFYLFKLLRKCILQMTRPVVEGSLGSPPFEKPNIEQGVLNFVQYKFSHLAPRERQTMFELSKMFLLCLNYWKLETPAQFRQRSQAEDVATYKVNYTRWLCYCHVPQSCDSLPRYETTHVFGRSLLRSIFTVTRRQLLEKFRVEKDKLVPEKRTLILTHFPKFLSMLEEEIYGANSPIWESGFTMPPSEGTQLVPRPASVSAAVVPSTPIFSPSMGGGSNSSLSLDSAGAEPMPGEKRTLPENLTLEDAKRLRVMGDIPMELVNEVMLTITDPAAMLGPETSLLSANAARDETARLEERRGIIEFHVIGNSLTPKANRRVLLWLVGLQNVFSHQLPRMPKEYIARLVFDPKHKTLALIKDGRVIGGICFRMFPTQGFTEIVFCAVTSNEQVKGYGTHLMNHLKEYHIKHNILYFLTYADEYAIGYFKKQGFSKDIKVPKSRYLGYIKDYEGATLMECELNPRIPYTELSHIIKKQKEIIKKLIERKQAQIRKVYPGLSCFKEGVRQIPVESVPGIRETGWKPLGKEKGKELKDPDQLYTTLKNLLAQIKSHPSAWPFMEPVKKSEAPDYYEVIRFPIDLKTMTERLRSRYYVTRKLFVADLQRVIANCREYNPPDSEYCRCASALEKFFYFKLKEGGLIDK
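GCN5L2 (20nM final) in 50mM HEPES, 0.1mM EDTA pH 7.5, 0.01% Tween-20 was preincubated 15 min at room temperature with compound, then given ThioGlo1 (50uM), H3(1-25) peptide (75uM) and acetyl-CoA (70uM); CoA-thiol fluorescence (Ex340/Em540) was read at 0 and 20 min.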
A number is an active result; i = inactive; ? = inconclusive; nt = no result shown; ! = a repeat was not active. In the library only some 3% were active in any assay of this set; here they are far more common. The call rests on the fitted dose curve; in most records, active means well fitted curve in the direction sought with a large enough effect; inconclusive means small, poorly fitted or top-dose-only effect, or another doubt; inactive means no such curve, though single readings can be large; an effect the other way counts as inactive or inconclusive.

SMILES	VDR inhibitor	PLK1 PBD inh	ALOX12 inh	KAT2A inh
Cc1cc(C)c(NC(=O)COC(=O)Cc2ccsc2)c(C)c1	i	27µM	i	i
CC(C)N=c1scc(-c2cccs2)n1/N=C/c1ccc(O)c(O)c1O	i	?	14µM	i
CC1CCN(CCOc2ccc(Cl)c(Cl)c2)CC1	i	i	?	i
Cc1ccc(NC(=O)C(C)OC(=O)c2csc(NCc3ccccc3)n2)cc1 (stereo unspecified)	nt	nt	i	nt
O=C(COc1ccc([N+](=O)[O-])cc1)Nc1cc(S(=O)(=O)N2CCCCC2)ccc1N1CCCCC1	i	i	40µM	i
COC(=O)CCS(=O)(=O)c1ccc(Cl)c(Cl)c1	i	i	i	i
O=C(NCCc1ccc(Cl)cc1)c1nc(-c2cccc(C(F)(F)F)c2)c2cnccn12	nt	nt	i	nt
Cc1cc(C)c(C)c(S(=O)(=O)N2CCN(C(=O)CCc3c(C)nn(C)c3C)CC2)c1C	nt	nt	i	nt
C=C(C)CNC(=S)NNC(=O)CCn1c2ccc(Cl)cc2c2cc(Cl)ccc21	i	i	32µM	i
COc1ccc(S(=O)(=O)/N=C2/C=CC(=O)C(C)=C2C)cc1	?	24µM	nt	i
COc1cccc(-c2ccc3ncnc(NCc4ccccc4)c3c2)c1	i	nt	i	i
CC(=O)NCCC(=O)N(C)CC1CCN(CCc2cccc(C(F)(F)F)c2)CC1	?	21.2µM	i	i
Cn1c(=O)c([N+](=O)[O-])c(NCCCn2ccnc2)c2ccccc21	i	i	i	i
Cc1ccc(S(=O)(=O)N2C(c3ccc(Cl)c(Cl)c3)CC=C(C(=O)O)C2c2ccc(Cl)cc2)cc1 (stereo unspecified)	nt	27µM	i	nt
Clc1ccc(-c2cc3ccccn3c2)cc1	nt	nt	3.98µM	nt
COc1ccc2c(CCNC(=O)c3ccc(F)cc3)c[nH]c2c1	nt	nt	i	nt
O=C(CSc1nc2nc[nH]c2c(=O)[nH]1)c1ccccc1	nt	nt	i	nt
Cc1ccc(NC(=O)CCc2ncc(-c3ccc(C)c(C)c3)o2)c(O)c1	nt	nt	i	nt
COc1cc(C2C(C(=O)c3ccc(C)o3)=C(O)C(=O)N2Cc2ccccc2)ccc1O (stereo unspecified)	i	i	?	i
CCOCCCNCc1ccc(OC)c(OC)c1	i	i	?	i
Cc1nc2c3c(ncn2n1)OC1=C(C(=O)CCC1)C3c1ccco1 (stereo unspecified)	nt	nt	i	nt
Cc1ccc(-c2ccc3nnc(SCC(N)=O)n3n2)cc1	i	i	i	i
CCOC(=O)C(CC)(CC)C(=O)/C=C/c1cccc(Br)c1	79µM	i	i	nt
O=C(COC(=O)Cc1ccccc1F)Nc1ccc(Cl)cn1	?	17µM	i	i
COc1cc(OC)c2c(C)c(CC(=O)Nc3ccc4c(c3)OCO4)c(=O)oc2c1	nt	nt	i	nt
SMILES	VDR inhibitor	PLK1 PBD inh	ALOX12 inh	KAT2A inh
CCN(C(=O)c1cc2c(s1)-c1ccccc1SC2)c1ccccc1C	nt	nt	i	nt
O=C(N/N=C/c1ccc(N2CCOCC2)o1)c1ccccc1[N+](=O)[O-]	?	i	i	i
COc1ccc(S(=O)(=O)Nc2nnc(C(C)(C)C)s2)cc1	?	7.5µM	?	i
COC(=O)c1cc(C)nc(Sc2ccccc2N)n1	5µM	1.7µM	?	i
N#CCCCN1C(=O)C(=C(C#N)C#N)c2ccccc21	?	5.3µM	?	i
CC(C)(C)c1ccc(C2=NC(=O)C(CC(=O)O)S2)cc1 (stereo unspecified)	25µM	27µM	?	i
CC(/C=C1\SC(=S)N(CCCC(=O)Nc2ccc(C(=O)O)cc2)C1=O)=C\c1ccccc1	i	?	45µM	i
Cc1ccc(C)c(OCC(=O)Nc2ccccc2C(=O)NC2CC2)c1	89µM	i	i	i
CCOC(=O)c1c(NC(=S)NNS(=O)(=O)c2ccc(Br)cc2)sc2c1CCCCC2	?	26.7µM	31.6µM	?
Cc1ccc(C(=O)N2CCC(Oc3ccc(NC(=O)c4ccccc4)cn3)C2)cc1 (stereo unspecified)	nt	nt	i	nt
CCN(CC)S(=O)(=O)c1cccc(C(=O)Nc2ccc(S(=O)(=O)NC3=NCCCCC3)cc2)c1	i	i	50µM	i
Cc1ccccc1Nc1nc(CSc2nnnn2C2CC2)cs1	nt	nt	28µM	nt
COc1ccc(-n2cc(C(=O)Nc3ccc(F)c(F)c3)nn2)cc1	nt	nt	i	nt
CCN(CC)CCSc1nc(O)c(-c2ccccc2)c(=O)n1-c1ccccc1	i	i	i	i
CCOC(=O)c1c(NC(=O)c2cc(CC)on2)sc(C)c1C	79µM	nt	i	i
Cn1c(Cn2cccn2)nnc1C1CC(NC(=O)c2sccc2N)C1 (stereo unspecified)	nt	nt	10µM!	nt
CCOc1ccc(-c2csc(Cn3c(CN4CCN(C)CC4)nc4ccccc4c3=O)n2)cc1	?	24µM	?	i
COC(=O)CCSc1cc(NCCCOC(C)=O)c([N+](=O)[O-])c2nonc12	i	nt	nt	nt
c1ccc(Cn2c(SCc3nc4ccccc4s3)nnc2-c2ccco2)cc1	i	21µM	i	i
O=C(CN(C(=O)C1COc2ccccc2O1)c1ccccc1)NCC1CCCO1 (stereo unspecified)	i	i	i	i
CCc1ccc(CN(C)CC(=O)Nc2ccc(C(F)(F)F)cc2)cc1	nt	nt	i	nt
CC[C@H]1CN(Cc2ccc(OC)cc2O)CC[C@H]1CC(=O)N(C)CC#N	nt	nt	i	nt
S=C(NNc1ccnc2cc(Cl)ccc12)Nc1ccc(Cl)cc1Cl	79.4µM	?	?	i
C=CC1=C(C)C2=Cc3c(C=C)c(C)c4[n]3[Sn+2][n]3c(c(C)c(CCC(=O)O)c3=CC3=NC(=C4)C(C)=C3CCC(=O)O)=CC1=N2	35µM	nt	?	?
O=C(Nc1ccc(Br)cc1Cl)c1cnccn1	i	?	32µM	i
SMILES	VDR inhibitor	PLK1 PBD inh	ALOX12 inh	KAT2A inh
Cc1cccc(NC(=O)Cc2ccc(NC3=NC4CS(=O)(=O)CC4S3)cc2)c1 (stereo unspecified)	i	i	i	22µM
O=C(N/C(=C\c1ccccc1)C(=O)N1CCCCCC1)c1ccccc1	i	30µM	i	i
COc1ccc(C(=O)NCCn2cc(SCC(=O)NCc3ccco3)c3ccccc32)cc1	i	3µM	i	i
O=C(Nc1ccc(C(=O)O)cc1)/C(=C\c1ccco1)NC(=O)c1ccc(Br)cc1	nt	i	i	nt
O=S(=O)(NN1CCOCC1)c1ccc(Br)s1	?	3µM	i	i
Cc1ccc(-c2nc3cnccn3c2Nc2ccccc2)o1	?	i	?	i
NC(=O)NC(=O)CSCc1ccccc1	nt	nt	i	nt
CC(=C\c1ccccc1)/C=C1/SC(=S)N(CCCC(=O)O)C1=O	79µM	?	i	i
Cc1cccc(OCc2nnc(N)s2)c1	?	27µM	i	i
CC(C)(C)c1ccc2c(c1)C(=O)c1ccccc1C2=O	i	i	i	i
CC1(C)CC(=O)C2=C(C1)Nc1ccccc1S2	i	i	25µM	i
O=S(=O)(Cc1ccccc1)Cc1cc(Cl)c2c(c1)OCO2	nt	nt	i	nt
NS(=O)(=O)c1ccc(NCc2c(F)cccc2Cl)cc1	i	i	i	i
O=C(Nc1csnn1)c1csnn1	i	i	10µM	i
COc1ccc(OCC(=O)O/N=C(\N)Cc2ccc(Cl)cc2)cc1	i	i	i	i
Cc1ccc(/C=c2\sc3nc(-c4ccco4)nn3c2=O)o1	i	9.5µM	nt	i
CCC(CC)NCc1ccc2c(c1)c1ccccc1n2CC	?	21.2µM	i	i
Cc1cccc(/N=C2/NC(=O)C(Cc3ccccc3)S2)n1 (stereo unspecified)	?	29.9µM	i	i
NN1C(=O)/C(=C2/Sc3ccccc3N2CCCS(=O)(=O)O)SC1=S	i	i	14µM	i
Clc1ccc2c(c1)C(c1ccccc1)=Nc1ccc(Cl)cc1C(c1ccccc1)=N2	nt	nt	i	nt
S=c1[nH]c(-c2ccccc2)cn1/N=C/c1ccccc1Br	?	i	?	i
